Experimental data reported in PubChem BioAssay (EPA / NIEHS).
Calls of active or inactive are those of the source. The calls were made as follows, unless noted: active = hit-call score of the fitted dose curve at least 0.9, where 1 is the maximum; inactive = score below 0.9.

Tests used:
[1] = molecular target: Peroxisome proliferator-activated receptor gamma (Homo sapiens) (UniProt P37231); assay: OT_PPARg_PPARgSRC1_1440: Odyssey Thera (OT) 24-hour Protein-Complementation Assay for Peroxisome Proliferator-activated Receptor Gamma/ SRC-1 Co-activator (AID 2283388; active = hit-call score of the fitted dose curve at least 0.9, where 1 is the maximum)
Summary of the method: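 HEK293T transiently transfected with PPARg/SRC-1 split-Venus YFP fusions 48 h before dosing, then treated 24 h at 37C. Fixed cells imaged; nuclear/cytoplasmic 488 nm fluorescence ratio, gain of signal versus DMSO.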

[2] = read-out: Tumor necrosis factor receptor superfamily member 6 (Homo sapiens) (UniProt P25445); assay: LTEA_HepaRG_FAS: Life Technologies and Expression Analysis (LTEA) Assay for Fas cell surface death receptor (FAS) using HepaRG (AID 2283447); settings: mRNA level, 48 h; actives raise or lower the signal
Summary of the method: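 FAS transcript level was measured by TaqMan qRT-PCR against three housekeeping genes after 48 h chemical exposure. Cells were HepaRG, 0.5% DMSO vehicle, with a top concentration of 100 uM and half-log dilutions over eight points, in duplicate.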

[3] = read-out: Fatty acid synthase (Homo sapiens) (UniProt P49327); assay: LTEA_HepaRG_FASN: Life Technologies and Expression Analysis (LTEA) Assay for Fatty Acid Synthase (FASN) using HepaRG (AID 2283448); settings: mRNA level, 48 h; actives raise or lower the signal
Summary of the method: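 Transcript-level assay: HepaRG liver cells are treated for 48 h across an eight-point range topping at 100 uM, and FASN mRNA, normalized to three housekeeping genes, is compared with DMSO controls in both directions.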

[4] = read-out: Cyclin D2 (CCND2), CCND2 (gene 894); assay: LTEA_HepaRG_CCND2: Life Technologies and Expression Analysis (LTEA) Assay for Cyclin D2 (CCND2) using HepaRG (AID 2283449); settings: mRNA level, 48 h; actives raise or lower the signal
Summary of the method: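 Read-out is CCND2 mRNA level measured by qRT-PCR in human HepaRG liver cells and normalised to three housekeeping genes. Chemicals were applied for 48 h at up to 100 uM, with gain or loss fitted relative to 0.5% DMSO.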

[5] = read-out: Cyclin Dependent Kinase Inhibitor 1A (CDKN1A), CDKN1A (gene 1026); assay: LTEA_HepaRG_CDKN1A: Life Technologies and Expression Analysis (LTEA) Assay for Cyclin Dependent Kinase Inhibitor 1A (CDKN1A) using HepaRG (AID 2283450); settings: mRNA level, 48 h; actives raise or lower the signal
Summary of the method: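 Differentiated HepaRG cells in serum-free induction medium, exposed 48 h in duplicate to eight half-log concentrations up to 100 uM in 0.5% DMSO. mRNA measured by TaqMan qRT-PCR, normalized to ACTB, GAPDH, POLR2A; bidirectional fit versus DMSO.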

[6] = read-out: Cyclin D1 (CCND1), CCND1 (gene 595); assay: LTEA_HepaRG_CCND1: Life Technologies and Expression Analysis (LTEA) Assay for Cyclin D1 (CCND1) using HepaRG (AID 2283451); settings: mRNA level, 48 h; actives raise or lower the signal
Summary of the method: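 Differentiated HepaRG cells exposed 48 h in serum-free induction medium to eight half-log concentrations from 100 uM top, 0.5% DMSO, duplicates. CCND1 mRNA measured by Fluidigm TaqMan qRT-PCR, normalised to ACTB, GAPDH, POLR2A; bidirectional fit.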

[7] = read-out: catalase (CAT), CAT (gene 847); assay: LTEA_HepaRG_CAT: Life Technologies and Expression Analysis (LTEA) Assay for catalase (CAT) using HepaRG (AID 2283452); settings: mRNA level, 48 h; actives raise or lower the signal;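 as to AC50: TaqMan qRT-PCR signal normalized to ACTB GAPDH and POLR2A housekeeping genes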
Summary of the method: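 Expression of CAT was quantified by TaqMan qRT-PCR with ACTB/GAPDH/POLR2A normalization after 48 h chemical exposure of HepaRG. Eight-point half-log series, top 100 uM, in 0.5% DMSO; gain or loss fitted against vehicle.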

[8] = read-out: flavin-containing dimethylaniline monooxygenases 3 (FMO3), FMO3 (gene 2328); assay: LTEA_HepaRG_FMO3: Life Technologies and Expression Analysis (LTEA) Assay for flavin-containing dimethylaniline monooxygenases 3 (FMO3) using HepaRG (AID 2283453); settings: mRNA level, 48 h; actives raise or lower the signal;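 as to AC50: FMO3 transcript by TaqMan qRT-PCR normalized to ACTB GAPDH and POLR2A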
Summary of the method: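 HepaRG, 48 h exposure, 8-pt half-log series from 100 uM, 0.5% DMSO vehicle, duplicates; FMO3 transcript by Fluidigm TaqMan qRT-PCR, housekeeping-normalized; gain/loss fit vs DMSO.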

[9] = read-out: Cytochrome P450 (CYP1A1), CYP1A1 (gene 1543); assay: LTEA_HepaRG_CYP1A1: Life Technologies and Expression Analysis (LTEA) Assay for Cytochrome P450 (CYP1A1) using HepaRG (AID 2283454); settings: mRNA level, 48 h; actives raise or lower the signal
Summary of the method: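 Differentiated human HepaRG cells, after 48 h plating, exposed in duplicate for 48 h in serum-free induction medium to 8 half-log concentrations up to 100 uM in 0.5% DMSO. CYP1A1 mRNA by qRT-PCR, normalized to ACTB/GAPDH/POLR2A; bidirectional fit versus DMSO.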

[10] = read-out: CFLAR gene, CFLAR (gene 8837); assay: LTEA_HepaRG_CFLAR: Life Technologies and Expression Analysis (LTEA) Assay for CFLAR gene using HepaRG (AID 2283455); settings: mRNA level, 48 h; actives raise or lower the signal
Summary of the method: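 HepaRG, 48 h exposure, 8-pt conc-response (100 uM top, half-log), 0.5% DMSO vehicle, duplicates. CFLAR expression by qRT-PCR; ACTB/GAPDH/POLR2A normalization; gain or loss fit vs DMSO baseline.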

[11] = read-out: Forkhead box O1 (FOXO1), FOXO1 (gene 2308); assay: LTEA_HepaRG_FOXO1: Life Technologies and Expression Analysis (LTEA) Assay for Forkhead box O1 (FOXO1) using HepaRG (AID 2283456); settings: mRNA level, 48 h; actives raise or lower the signal
Summary of the method: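 Readout is FOXO1 transcript level by multiplexed qRT-PCR against three housekeeping genes, curve-fitted in both directions relative to 0.5% DMSO vehicle. Human HepaRG cultures received chemicals for 48 h, up to 100 uM in half-log steps.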

[12] = CEETOX_H295R_OHPREG: CeeTox H295R High-throughput Steroidogenesis Assay for OH-Pregnenolone (OHPREG) (AID 2283434); settings: actives raise or lower the signal
Summary of the method: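 Hormone levels in spent medium were measured by tandem mass spectrometry following liquid-liquid extraction. Cells (H295R) had been forskolin-stimulated (10 uM, 48 h) before a 48 h chemical exposure at 0.1% DMSO, with activity fitted in both directions against DMSO.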

[13] = CEETOX_H295R_OHPROG: CeeTox H295R High-throughput Steroidogenesis Assay for OH-Progesterone (OHPROG) (AID 2283435); settings: actives raise or lower the signal;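 as to AC50: human adrenal H295R cells primed 48 h with 10 µM forskolin; 17alpha-hydroxyprogesterone secreted into medium measured by HPLC-MS/MS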
Summary of the method: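 Secreted 17alpha-hydroxyprogesterone is read by tandem MS from media of forskolin-primed H295R cells dosed with chemical for 48 h. Activity is fitted in both directions against DMSO baseline; cytotoxic concentrations are re-tested diluted.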

[14] = CEETOX_H295R_CORTIC: CeeTox H295R High-throughput Steroidogenesis Assay for Corticosterone (CORTIC) (AID 2283437); settings: actives raise or lower the signal;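 also: corticosterone secreted into medium quantified by mass spectrometry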;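 as to AC50: human H295R adrenal cells prestimulated with forskolin before chemical exposure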
Summary of the method: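 Corticosterone secreted into medium is measured by reverse-phase HPLC with tandem MS following liquid-liquid extraction. Cells are forskolin-stimulated (10 uM, 48 h) before 48 h test exposure; activity fitted in both directions against DMSO.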

[15] = CEETOX_H295R_DOC: CeeTox H295R High-throughput Steroidogenesis Assay for DOC (AID 2283439); settings: actives raise or lower the signal
Summary of the method: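 Secreted DOC was quantified from H295R media by HPLC-MS/MS after 48 h chemical exposure following 48 h forskolin (10 uM) prestimulation. Values were fitted in both directions relative to DMSO, the negative control and baseline.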

[16] = CEETOX_H295R_ESTRADIOL: CeeTox H295R High-throughput Steroidogenesis Assay for Estradiol (AID 2283440); settings: actives raise or lower the signal;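 also: estradiol secreted into medium quantified by LC-MS/MS after dansyl derivatisation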
Summary of the method: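 H295R cells pre-stimulated 48 h with 10 uM forskolin, then exposed 48 h to chemical in 0.1% DMSO. Medium estradiol quantified by MTBE extraction, dansyl derivatisation and HPLC-MS/MS; bidirectional fit versus DMSO; MTT viability required >/=70%.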

[17] = CEETOX_H295R_ESTRONE: CeeTox H295R High-throughput Steroidogenesis Assay for Estrone (AID 2283441); settings: actives raise or lower the signal;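 also: estrone secreted into medium measured by LC-MS/MS after dansyl derivatization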
Summary of the method: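 H295R cells; 48 h forskolin (10 uM) prestimulation; 48 h compound exposure, 0.1% DMSO final. Medium estrone: MTBE extraction, dansyl derivatization, HPLC-MS/MS. Bidirectional fit vs DMSO.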

[18] = CEETOX_H295R_PROG: CeeTox H295R High-throughput Steroidogenesis Assay for Progesterone (PROG) (AID 2283442); settings: actives raise or lower the signal;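 as to AC50: human H295R adrenal cells primed with 10 µM forskolin before dosing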
Summary of the method: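 H295R adrenal cells prestimulated 48 h with 10 uM forskolin, then exposed 48 h to test chemical in 0.1% DMSO. Progesterone in medium quantified by HPLC-MS/MS after MTBE extraction; viability checked by MTT in same wells.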

[19] = CEETOX_H295R_ANDR: CeeTox H295R High-throughput Steroidogenesis Assay for Androstenedione (ANDR) (AID 2283436); settings: actives raise or lower the signal
Summary of the method: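 Read-out is androstenedione secreted into medium, measured by tandem mass spectrometry after liquid-liquid extraction. Cells were H295R, dosed for 48 h per modified OECD 456; activity fitted in both directions relative to DMSO.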

[20] = CEETOX_H295R_TESTO: CeeTox H295R High-throughput Steroidogenesis Assay for Testosterone (TESTO) (AID 2283457); settings: actives raise or lower the signal;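 also: cells exposed to chemicals for 48 h before medium collection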
Summary of the method: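 H295R adrenal cells, passage ≤10, exposed to chemicals for 48 h. Testosterone in medium measured by MTBE extraction and HPLC-MS/MS against a 7-point standard curve. Bidirectional fit versus DMSO; MTT viability checked in the same wells.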

Measured: AC50

Peroxisome proliferator-activated receptor gamma (Homo sapiens), sequence (P37231 whole entry, looked up, the tested form may be a part): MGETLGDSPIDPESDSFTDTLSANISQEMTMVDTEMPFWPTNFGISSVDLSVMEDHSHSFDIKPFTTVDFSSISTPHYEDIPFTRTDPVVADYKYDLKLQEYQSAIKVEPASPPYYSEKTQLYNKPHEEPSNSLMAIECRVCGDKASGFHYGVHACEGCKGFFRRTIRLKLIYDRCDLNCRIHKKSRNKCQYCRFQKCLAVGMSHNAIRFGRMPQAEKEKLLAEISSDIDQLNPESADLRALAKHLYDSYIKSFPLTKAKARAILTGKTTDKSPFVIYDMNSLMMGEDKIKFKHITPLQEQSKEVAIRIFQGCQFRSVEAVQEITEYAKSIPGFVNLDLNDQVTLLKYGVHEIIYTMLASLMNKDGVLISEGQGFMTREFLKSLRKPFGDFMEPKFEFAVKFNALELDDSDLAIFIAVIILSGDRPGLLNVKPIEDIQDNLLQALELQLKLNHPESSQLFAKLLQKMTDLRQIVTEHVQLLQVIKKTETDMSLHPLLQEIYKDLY
Fatty acid synthase (Homo sapiens), sequence (P49327 whole entry, looked up): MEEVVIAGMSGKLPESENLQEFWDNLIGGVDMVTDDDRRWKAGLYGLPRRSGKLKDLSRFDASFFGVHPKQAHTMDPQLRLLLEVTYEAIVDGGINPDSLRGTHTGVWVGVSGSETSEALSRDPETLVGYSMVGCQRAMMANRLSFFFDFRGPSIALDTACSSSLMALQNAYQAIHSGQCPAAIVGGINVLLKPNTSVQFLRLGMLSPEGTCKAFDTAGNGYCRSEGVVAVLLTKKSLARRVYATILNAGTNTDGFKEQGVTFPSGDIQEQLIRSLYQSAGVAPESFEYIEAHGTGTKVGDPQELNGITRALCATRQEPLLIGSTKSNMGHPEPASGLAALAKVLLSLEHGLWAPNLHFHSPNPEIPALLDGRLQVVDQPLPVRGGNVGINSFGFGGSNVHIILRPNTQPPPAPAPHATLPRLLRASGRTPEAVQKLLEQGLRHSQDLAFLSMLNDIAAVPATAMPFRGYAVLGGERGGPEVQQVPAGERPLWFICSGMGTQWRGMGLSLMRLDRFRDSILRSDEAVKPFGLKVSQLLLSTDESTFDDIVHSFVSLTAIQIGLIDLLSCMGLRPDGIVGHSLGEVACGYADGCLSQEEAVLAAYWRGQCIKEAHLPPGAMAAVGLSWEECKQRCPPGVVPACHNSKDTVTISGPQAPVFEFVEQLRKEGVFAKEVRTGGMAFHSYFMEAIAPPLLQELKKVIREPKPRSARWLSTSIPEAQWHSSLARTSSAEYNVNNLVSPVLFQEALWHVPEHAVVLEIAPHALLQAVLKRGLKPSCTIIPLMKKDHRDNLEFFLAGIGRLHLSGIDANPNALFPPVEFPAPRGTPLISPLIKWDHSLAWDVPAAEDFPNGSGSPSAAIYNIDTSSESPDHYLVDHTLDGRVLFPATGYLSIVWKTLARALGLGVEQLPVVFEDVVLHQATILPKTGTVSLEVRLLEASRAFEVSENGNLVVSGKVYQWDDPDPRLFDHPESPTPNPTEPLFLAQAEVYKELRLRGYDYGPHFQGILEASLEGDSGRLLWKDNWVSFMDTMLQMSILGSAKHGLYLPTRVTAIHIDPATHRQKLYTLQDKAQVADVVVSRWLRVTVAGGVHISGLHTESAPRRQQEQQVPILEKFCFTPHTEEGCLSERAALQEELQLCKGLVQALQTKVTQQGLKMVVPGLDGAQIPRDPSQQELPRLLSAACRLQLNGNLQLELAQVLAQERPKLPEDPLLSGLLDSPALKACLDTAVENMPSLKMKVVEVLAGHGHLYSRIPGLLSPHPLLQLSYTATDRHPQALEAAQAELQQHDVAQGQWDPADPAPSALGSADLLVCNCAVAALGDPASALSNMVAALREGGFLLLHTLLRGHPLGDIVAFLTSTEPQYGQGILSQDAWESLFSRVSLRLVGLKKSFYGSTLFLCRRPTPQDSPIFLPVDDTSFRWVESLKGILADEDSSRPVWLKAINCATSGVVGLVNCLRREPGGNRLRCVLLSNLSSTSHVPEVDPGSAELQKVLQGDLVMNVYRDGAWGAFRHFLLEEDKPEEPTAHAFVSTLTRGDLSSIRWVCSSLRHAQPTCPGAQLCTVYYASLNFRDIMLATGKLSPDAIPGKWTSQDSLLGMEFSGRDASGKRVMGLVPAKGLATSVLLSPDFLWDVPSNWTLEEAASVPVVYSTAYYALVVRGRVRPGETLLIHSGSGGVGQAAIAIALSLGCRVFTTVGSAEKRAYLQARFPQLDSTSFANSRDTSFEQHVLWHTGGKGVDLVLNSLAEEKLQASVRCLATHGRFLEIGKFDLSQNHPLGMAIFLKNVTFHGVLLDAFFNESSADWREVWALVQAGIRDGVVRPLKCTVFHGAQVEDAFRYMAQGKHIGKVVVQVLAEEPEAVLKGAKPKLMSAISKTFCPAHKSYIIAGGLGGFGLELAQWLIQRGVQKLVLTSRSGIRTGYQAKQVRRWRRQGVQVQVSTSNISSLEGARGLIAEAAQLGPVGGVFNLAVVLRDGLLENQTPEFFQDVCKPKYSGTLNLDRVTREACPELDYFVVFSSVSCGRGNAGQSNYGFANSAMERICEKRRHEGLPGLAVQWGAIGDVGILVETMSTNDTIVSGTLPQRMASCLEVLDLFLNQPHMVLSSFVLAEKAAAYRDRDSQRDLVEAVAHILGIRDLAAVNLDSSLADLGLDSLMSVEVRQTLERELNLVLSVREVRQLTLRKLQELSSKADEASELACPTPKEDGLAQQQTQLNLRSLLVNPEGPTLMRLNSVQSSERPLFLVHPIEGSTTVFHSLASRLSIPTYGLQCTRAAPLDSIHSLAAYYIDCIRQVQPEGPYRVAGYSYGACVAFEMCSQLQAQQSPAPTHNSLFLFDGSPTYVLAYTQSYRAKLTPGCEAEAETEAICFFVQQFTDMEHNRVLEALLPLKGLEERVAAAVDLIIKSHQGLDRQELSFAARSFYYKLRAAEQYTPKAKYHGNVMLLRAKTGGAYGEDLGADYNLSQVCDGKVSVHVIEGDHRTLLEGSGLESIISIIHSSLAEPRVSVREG

CCOC(=O)NCCOc1ccc(Oc2ccccc2)cc1
inactive: [1] | [4] | [6] | [10]
active: [2] 85.4 µM | [3] 50 µM | [5] 83.4 µM | [7] 89.3 µM | [8] 96 µM | [9] 50 µM | [11] 88.5 µM

CCCCOC(=O)[C@@H](C)Oc1ccc(Oc2ccc(C(F)(F)F)cn2)cc1
active: [9] 50.2 µM
not listed: [6] | [19] | [20]
inactive: all other assays above

C[C@]12C[C@H](O)[C@H]3[C@@H](CCC4=CC(=O)CC[C@@]43C)[C@@H]1CC[C@@H]2C(=O)CO
active: [12] 16.1 µM | [13] 72.2 µM | [14] 1.04 µM | [9] 50 µM
not listed: [6] | [16] | [18] | [19] | [20]
inactive: all other assays above

CN(C)C(=O)Nc1ccc(Cl)c(Cl)c1
active: [13] 42.6 µM | [19] 30.8 µM | [3] 20.3 µM | [8] 50 µM | [9] 27 µM | [20] 28.1 µM
not listed: [6] | [16] | [17]
inactive: all other assays above

C#C[C@]1(O)CC[C@H]2[C@@H]3CCC4=CC(=O)CC[C@@H]4[C@H]3CC[C@@]21CC
active: [12] 2.42 µM
not listed: [6] | [16] | [17] | [19] | [20]
inactive: all other assays above

c1ccc(Nc2ccccc2)cc1
not listed: [4] | [6] | [14] | [15] | [16] | [17] | [19] | [20]
inactive: all other assays above

C=CCOC(Cn1ccnc1)c1ccc(Cl)cc1Cl (configuration not stated)
inactive: [1] | [12] | [14] | [15] | [4]
active: [13] 0.142 µM | [18] 0.296 µM | [2] 68.9 µM | [3] 38.3 µM | [5] 28.6 µM | [7] 33.5 µM | [8] 35.3 µM | [9] 12.1 µM | [10] 79.2 µM | [11] 78.1 µM

CCOC(=O)C(C)Oc1ccc(Oc2cnc3cc(Cl)ccc3n2)cc1 (configuration not stated)
active: [3] 43 µM | [8] 14 µM | [9] 18.5 µM
not listed: [6] | [16] | [17] | [19] | [20]
inactive: all other assays above

Oc1ccc(C(c2ccc(O)cc2)C(Cl)(Cl)Cl)cc1
active: [12] 0.299 µM | [13] 10 µM | [15] 0.207 µM | [18] 0.848 µM | [3] 88.8 µM | [7] 88.8 µM | [8] 94 µM | [11] 93.2 µM
inactive: [1] | [14] | [2] | [4] | [5] | [9] | [10]

CCCCC(CC)CN1C(=O)C2C3C=CC(C3)C2C1=O (configuration not stated)
active: [3] 34.6 µM | [5] 77.1 µM | [7] 77.2 µM | [8] 78.7 µM | [9] 12.6 µM
not listed: [6] | [19] | [20]
inactive: all other assays above

O=C(Nc1ccc([N+](=O)[O-])cc1Cl)c1cc(Cl)ccc1O
active: [2] 3.08 µM | [3] 2.94 µM | [7] 2.85 µM | [8] 2.69 µM | [9] 0.147 µM | [10] 2.33 µM | [11] 3.33 µM
not listed: [6] | [19] | [20]
inactive: all other assays above

CCCOC(=O)c1ccc(C(=O)OCCC)nc1
active: [9] 24.8 µM
inactive: [1] | [2] | [3] | [4] | [5] | [6] | [7] | [8] | [10] | [11]
